Laboratory results reported in PubChem BioAssay AID624296 (National Center for Advancing Translational Sciences (NCATS), 2012).
The whole screen tested about 350,000 compounds, of which about 9,900 (2.8%) were called active. About 15% were inconclusive and are not listed. The sample holds actives, similar compounds and a random draw of the others, so the mix is not that of the screen. Unmarked numbers belong to inactive results. The call rests on the fitted dose curve; in most records, active means well fitted activation curve with a large enough effect; inconclusive means small, poorly fitted or top-dose-only effect; inactive means no such curve, though single readings can be large or run the other way.

Assay: A quantitative high throughput screen for small molecules that induce DNA re-replication in MCF 10a normal breast cells. Further: nearly all actives have a fitted effect of over 50% in size. On activity, positive = re-replication: % of control where 0% means no effect.
Settings: MCF 10A DNA re-replication, Hoechst nuclear intensity, 48 h; series mostly up to 46.1 µM; activity, positive = re-replication: at the top concentration
Potency means the concentration at half of the fitted maximal effect.

Compound	activity, positive = re-replication	Potency
CC/C(=N\NC(=O)c1ccccc1Cl)c1ccc(Br)s1	4.13%	–
CC(=O)N1CCc2ccc(N)cc21	-2.27%	–
CCSc1nsc(NC(=O)Nc2ccccc2OC)n1	0.0049%	–
N#CCC(=O)N/N=C/c1cn(Cc2ccc3ccccc3c2)c2ccccc12	–	10.3 µM (active)
O=C(CN1C(=O)c2ccccc2C1=O)NCc1ccc(C(=O)O)cc1	-0.0938%	–
COc1cc(C2C(C(=O)c3ccc(C)o3)=C(O)C(=O)N2Cc2cccnc2)ccc1O (stereo unspecified)	-2.92%	–
Cc1cc(C)c(C=NNc2nc3c([nH]2)c(=O)n(C)c(=O)n3C)c(C)c1	-1.32%	–
O=[N+]([O-])c1ccc(N=NNc2ccc([N+](=O)[O-])cc2)cc1	4.43%	–
COc1ccc(Cl)cc1NC(=O)COC(=O)c1ccc(Br)o1	11.8%	–
COc1ccc(-c2csc(-c3cccs3)n2)cc1OC	17.5%	–
Cc1csc(SCC(=O)N(c2ccccc2)C(C)C)n1	15.8%	–
Cc1cccc(C(=O)NCC(=O)OCC(=O)N2CC3(C)CC2CC(C)(C)C3)c1 (stereo unspecified)	7.03%	–
COc1ccc(CC(=O)NCC(=O)N/N=C/c2cc(Br)ccc2OC)cc1	11%	–
COc1ccc2[nH]c3c(c2c1)CCN1C(=O)C(CC(=O)NCCc2ccccn2)C[C@H](C(=O)N2CCOCC2)[C@@]31C (stereo partly specified)	1.89%	–
Cc1cc2nc(C(F)(F)F)cc(-c3cccs3)n2n1	–	0.92 µM (active)
Cn1nc(-c2ccccc2)c(CSc2cccc(Cl)c2)c1Cl	–	5.17 µM (active)
CC(C)CCSc1ncnc2c1oc1nc3c(cc12)COC(C)(C)C3	–	5.8 µM (active)
COc1ccc(C(=O)OC(C)C(=O)NC2CCCC2)cc1S(=O)(=O)N1CCOCC1 (stereo unspecified)	-5.65%	–
C/C(CC(=O)Nc1ccc(N(C)C)cc1)=N\NC(=O)c1ccccc1F	-3.45%	–
CN=C(Nc1cccc(S(=O)(=O)N2CCOCC2)c1)c1ccccc1	-0.997%	–
CC[C@]1(C(=O)OC)[C@H]2C(=O)N(Cc3ccccc3)C(=O)[C@H]2[C@H]2CN=C(SCc3ccc(Cl)cc3)N21	4.81%	–
COc1ccccc1-c1nn(Cc2ccccc2)cc1C(=O)N1CCN(c2ncccn2)CC1	13.2%	–
O=S1(=O)CSCS(=O)(=O)C1	-2.53%	–
O=C(OCC(=O)N1CCc2ccccc21)c1ccc([N+](=O)[O-])cc1	0.345%	–
c1ccc(CNc2ncnc3[nH]ncc23)cc1	7.58%	–
CCOC(=O)[C@H]1[C@H]2COc3ccc(Br)cc3[C@@H]2N2C(=O)CN(C)C(=O)[C@@]12C	46.2%	–

Compound	activity, positive = re-replication	Potency
CC(C)(C)c1ccc(C(=O)NCCn2c(N)c(C#N)c3nc4ccccc4nc32)cc1	–	7.31 µM (active)
CC(=O)Nc1ccc(NC(=O)COC(=O)c2ccccc2C(=O)c2ccccc2)cc1	20.4%	–
c1ccc(-c2c[nH]c(-c3ccccc3)c2)cc1	18.5%	–
COC(=O)c1ccc(C(=O)NC2CC(C)(C)Cc3c2cnn3-c2ccc(F)cc2)nc1 (stereo unspecified)	–	20.6 µM (active)
CC1CC(=NNC(=O)C2COc3ccccc3O2)CC(C)(C)C1 (stereo unspecified)	-1.88%	–
Cc1ccccc1NC(=O)CSC(=O)c1ccccc1	17.3%	–
COc1ccccc1N1CC(O)=C(c2nc3ccccc3s2)C1=N	-0.695%	–
CCOC(=O)C1=C(C)N(C[C@@H]2CC[C@@H](Cc3ccc(-c4ccccc4)cc3)O2)C(=O)NC1c1ccc([N+](=O)[O-])cc1 (stereo partly specified)	-15.2%	–
CC1O[C@H](OC2C(COC3OC(CO)C(O)[C@H](O)C3O)OC(OC3CC[C@]4(C)C(CC[C@@]5(C)[C@@H]4C=C[C@]46OC[C@@]7(CCC(C)(C)C[C@H]74)C(O)C[C@@]56C)C3(C)C)C(O)C2O)C(O)C(O)C1O (stereo partly specified)	-4.83%	–
O=C(CCN1CCCCC1)N=Nc1c(O)[nH]c2ccccc12	–	3.66 µM (active)
Cn1nc(C(=O)OCC(=O)N(Cc2ccccc2)C(C)(C)C)c2ccccc2c1=O	6%	–
COc1ccc(-c2n[nH]c(C)c2-c2ccc(OC)c(OC)c2)c(O)c1	–	16.4 µM (active)
COc1cc(C(c2c(NC(=O)c3ccco3)sc(C)c2C)N2CCOCC2)cc(OC)c1OC (stereo unspecified)	16.7%	–
CC(=O)c1ccc(S(=O)(=O)NCCC(=O)N2CCN(c3ccccn3)CC2)cc1	-6.67%	–
N#CC1(Nc2ccc(-c3ccc(Cl)cc3)cc2)CCCC1	-2.31%	–
CCN(CC)C(=O)[C@H]1CC(CC(=O)NCc2ccco2)C(=O)N2CCc3c([nH]c4ccccc34)[C@]12C (stereo partly specified)	2.25%	–
O=C(OCC(=O)N1CCCCCC1)c1cnc(Cl)c(Cl)c1	7.44%	–
COc1ccccc1C1C2=C(COC2=O)Nc2cc3c(cc21)OCO3 (stereo unspecified)	-4.62%	–
CC(=O)Nc1ccc(-c2csc(NC(=O)Nc3ccccc3)n2)cc1	–	20.6 µM (active)
COc1ccc(CCNC(=O)c2ccc(NC(=O)CC3SC(N4CCCCC4)=NC3=O)cc2)cc1OC (stereo unspecified)	-0.0243%	–
Cc1nc2ccc(NC(=O)c3cccc(S(=O)(=O)N4CCOCC4)c3)cc2s1	9.34%	–
CCCN(CCC)S(=O)(=O)c1cc2c(cc1Br)CCN2C(=O)CC	–	18.4 µM (active)
Cc1ccccc1C(=O)Nc1ccccc1NC(=O)c1ccccc1C	6.72%	–
CCOC(=O)c1c(NC(=O)c2ccc(S(=O)(=O)N(C)CC3CCCO3)cc2)sc2c1CC(C)(C)NC2(C)C (stereo unspecified)	-0.748%	–
Cc1ccc(Cc2nc(-c3cccc(C)c3)no2)cc1	5.26%	–
